Screening data: PubChem BioAssay, Broad Institute
Shown is part of a subset that was picked to be rich in hits.
Tg IFNy HTS: inhibitors of Toxoplasma gondii growth with IFN-gamma | activity change, negative = inhibition, % (test concentration not listed) | actives 3.8% (n = 69,000) | AID 1259416 | Toxoplasma gondii growth in IFN-gamma-treated host cells; active compounds read low; in the data active = activity change below about -70%, passing the limit was not always enough;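 also: host cells are HeLa cells infected with Toxoplasma gondii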
Starred values were filed as active, the others as inactive; ! = repeats disagree.

SMILES | Tg IFNy HTS
O=C(NCc1ccco1)C(Sc1ccccc1)c1ccccc1 (stereo not drawn) | -2.5
COCCN1CCC2(CC1)OC(C(=O)N1CCCC1)Cn1ccnc12 (stereo not drawn) | -50.1
CCC[C@H](NC(=O)[C@@H]1[C@H]2CCC[C@H]2CN1C(=O)[C@@H](NC(=O)[C@@H](NC(=O)c1cnccn1)C1CCCCC1)C(C)(C)C)C(=O)C(=O)NC1CC1 | -73.9*
CN1CCN(C2=Nc3ccccc3Sc3ccc(Cl)cc32)CC1 | 9.0
COc1ccc2[nH]cc(CCNC(=O)c3ccc(N4CCCC4)c(S(=O)(=O)N4CCCC4)c3)c2c1 | 7.4
CCOC(=O)C1CCCN(C(=O)c2nc(-c3ccc(C)cc3)n3c2CCCCC3)C1 (stereo not drawn) | 222.9
Cc1csc(C23CC4CC(CC(C4)C2)C3)n1 | -0.4
CCN(CC)CCOc1ccc(/C(=C(\Cl)c2ccccc2)c2ccccc2)cc1 | -80.2*
Cc1cccc(C)c1NC(=O)C(=O)NCCc1sc(-c2cccc(F)c2)nc1C | -34.8
CC(C)Oc1ccc(NC(=O)c2nc3c(n2C(C)C)CCN(C(=O)c2ccccc2)C3)cc1 | -89.1*
CCN(CC)Cc1cn2c(n1)CN(Cc1c(C)noc1C)CC2 | 8.1
COc1ccc2oc(CNC(=O)c3cnn4c3CCCC4)nc2c1 | 7.3
Cc1ccc(-c2nc3cnccn3c2NCCC(=O)NC2CCN(C)CC2)cc1 | 52.9
Cc1cc(C)c2c(n1)sc1c(=O)n(N)c(C)nc12 | -22.4
COc1ccc(-c2nc3c(s2)CN(S(=O)(=O)c2cc(F)ccc2C)CC3)cc1OC | -67.5
COc1cccc(-c2ccc3c(c2)O[C@@H](CN(C)Cc2cccnc2)[C@H](C)CN([C@@H](C)CO)S3(=O)=O)c1 | -95.2*
O=C(CCO)N1CCOC2CC(COc3ccccn3)CC21 (stereo not drawn) | 0.7
COc1ccc(C(=O)N2c3cc4c(cc3C(C)=CC2(C)C)OCO4)cc1 | -17.8
CC(C)=CCc1c2c(c3occ(-c4ccc(O)cc4)c(=O)c3c1O)C=CC(C)(C)O2 | -82.2*
CCCN1CCN(C(=O)c2ccc(C)s2)CC(Cc2ccc(-c3cccnc3)cc2)C1=O (stereo not drawn) | -33.9
CN(C)CCN1CCC2(CC1)CN(c1ncccn1)Cc1ccccc12 | -6.6
CC(=O)O[C@H]1C(=O)[C@@]2(C)[C@H]([C@H](OC(=O)c3ccccc3)[C@]3(O)C[C@H](OC(=O)[C@H](O)[C@@H](NC(=O)c4ccccc4)c4ccccc4)C(C)=C1C3(C)C)[C@]1(OC(C)=O)CO[C@@H]1C[C@@H]2O | -82.4*!
Cc1ccc2[nH]cc(CCN3CC(C(=O)Nc4ccc(C)c(C)c4)CC3=O)c2c1 (stereo not drawn) | -27.9
CC(C)C1CN(C(=O)CCc2ccncc2)CCCN1Cc1ccc(F)cc1 (stereo not drawn) | -18.0
COc1cccc([C@@H]2CCCN(Cc3cc4n(n3)CCCNC4)C2)c1 | -25.7
SMILES | Tg IFNy HTS
CCOc1ccc(CN2CCOC(c3ccc(F)cc3)C2)cc1CO (stereo not drawn) | -61.2
CCCCCC(=O)Nc1ccc2c(c1)Cc1ccccc1-2 | 70.6
COc1cc(C(=O)NCC(c2ccc(C)cc2)N2CCN(C)CC2)nc(OC)n1 (stereo not drawn) | -51.1
COc1cccc(NC(=O)c2ccc3c(c2)[nH]c(=O)n3C2CCCCC2)c1 | -82.9*
Cc1ccccc1-c1ccc2c(c1)O[C@H](CN(C)C(=O)Nc1ccc(C(F)(F)F)cc1)[C@H](C)CN([C@H](C)CO)S2(=O)=O | -23.2
COc1cc(NC(=O)c2cncc(Br)c2)c(OC)cc1Cl | 3.5
CCn1c2ccccc2c2cc(-c3nccn3C(C)c3nncn3C)ccc21 (stereo not drawn) | -10.6
O=C(CSc1nnc(-c2ccc(O)cc2)o1)c1cc2ccccc2oc1=O | 18.5
O=C(Nc1ccc(N2CCCCC2)cc1)c1ccccc1Cl | 199.3
CCc1ccc(CNC(=O)Cn2ncc3c(N4CCN(c5ccccn5)CC4)ncnc32)cc1 | 30.8
O=C(Cc1ccccc1)Nc1nccs1 | -3.8
CC1CCCN(Cc2nnnn2-c2ccc(Cl)c(Cl)c2)C1 (stereo not drawn) | 9.5
CSc1sc(C(=O)Sc2ccc(Cl)cc2)cc1S(=O)(=O)C(C)C | -78.9*
Cc1nnc(Sc2nc(Sc3nnc(C)s3)nc(N3CCCCC3)n2)s1 | -84.2*
O=C(NCc1cnn2ccccc12)C1CCCN(c2ccccn2)C1 (stereo not drawn) | 8.4
O=C(c1ccc(F)c(F)c1Nc1ccc(I)cc1F)N1CC(O)([C@@H]2CCCCN2)C1 | -48.8
CC(C)Nc1nc2c(cc1C(=O)N(C)C)CCN(Cc1cccnc1)CC2 | 2.2
Cc1ccccc1CN(CCO)Cc1ccco1 | 52.4
COCC1CN(Cc2c(C)noc2C)Cc2ncn(C)c21 (stereo not drawn) | 0.7
CCC(C(=O)NCC1=CCN(C)CC1)c1ccccc1 (stereo not drawn) | 5.8
Cc1nc(-c2ccc(Cl)cc2)sc1CCNS(=O)(=O)c1ccccc1F | -71.9*
Nc1cccn(Cc2cccc(C(F)(F)F)c2)c1=O | 199.6
CCN(CC)CCOC(=O)c1ccc(N)cc1 | 11.6
CN1c2ccc(C3=CCCCC3)cc2[C@@H]2[C@@H](CCN2C(=O)C2CCOCC2)[C@H]1CO | -39.8
O=C(Nc1ccc(OC(F)(F)F)cc1)c1cscc1Sc1ccc(Cl)cc1 | -52.5
SMILES | Tg IFNy HTS
FC(F)(F)c1ccnc(N2CC(c3cccnc3)C2)c1 | 4.3
CCN1c2cc(Cl)ccc2C(=O)NC12CCN(C(=O)Nc1ccc(OC)cc1)CC2 | 285.0
O=C(c1cccs1)N1CCC[C@@H]1Cn1c(=O)oc2ccccc21 | -7.2
COc1ccc(NC(=O)N2CCN(CC(C)C)C(=O)C2C)cc1Cl (stereo not drawn) | -3.7
CCc1nc(C)c(C(=O)N2CCC(O)(c3ccccc3)C2)s1 (stereo not drawn) | -2.0
Oc1ccc(-c2nc(-c3ccc(F)cc3)c(-c3ccncc3)[nH]2)cc1 | -80.2*
Cc1ccc(-c2ccccc2NC(=O)CS(=O)CC(=O)Nc2ccc(C)c(Cl)c2)o1 (stereo not drawn) | 33.1
O=c1[nH]c2ccc(Cl)cc2c(O)c1-c1nc(-c2cccs2)no1 | -21.3
COc1cccc(-c2nc3c(s2)CN(S(=O)(=O)c2cc(C)ccc2C)CC3)c1 | -101.9*
COc1cc(C2c3c([nH]c(=O)[nH]c3=O)Nc3ccc4ccccc4c32)ccc1OC(C)=O (stereo not drawn) | -112.0*
OCCN1CCN(CCCN2c3ccccc3C=Cc3ccccc32)CC1 | 16.8
Cc1cc(SCc2ccc(C(=O)O)cc2)nc(SCc2ccc(Cl)cc2)n1 | 38.3
COc1ccc(C2c3c(n[nH]c3C)CC(C)(O)C2C(C)=O)cc1OC (stereo not drawn) | -10.9
Cc1nc(-c2ccc(F)cc2)sc1CCNC(=O)c1c(F)cccc1Cl | -5.2
CCOc1ccc(CNC(=O)c2nnn(Cc3nc(-c4cccc(C)c4)oc3C)c2C)cc1 | -34.4
O=C(c1ccoc1)N1CCCC2(COCCN(c3cccnc3)C2)C1 (stereo not drawn) | 4.2
O=C(c1ccccc1F)N1CCc2c([nH]c3ccccc23)C1c1ccccc1 (stereo not drawn) | 38.8
